Test results published in PubChem BioAssay AID686979 (National Center for Advancing Translational Sciences (NCATS), 2013).
Out of some 420,000 compounds screened, about 50,000 (12%) were called active. Not shown: some 26% with an inconclusive outcome. The list comes from a sample in which actives are over-represented; it also holds similar structures and randomly drawn compounds. A number with no mark means an inactive call. The call rests on the fitted dose curve; in most records, active means well fitted inhibition curve with a large enough effect; inconclusive means small, poorly fitted or top-dose-only effect; inactive means flat fitted curve, though single readings scatter.

Experiment: qHTS for Inhibitors of human tyrosyl-DNA phosphodiesterase 1 (TDP1): qHTS in cells in presence of CPT; further: nearly all actives have a fitted effect of over 55% in size
Conditions: chicken DT40 Tdp1-/-;hTDP1 cells + 20 nM CPT, ATP luminescence, 48 h; series mostly up to 46.2 µM; activity change, negative = growth inhibition: at the top concentration
Method in brief: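 Chicken DT40 Tdp1-/- cells stably complemented with human TDP1 were seeded at 400 cells/well in medium containing 20 nM camptothecin, exposed to pin-transferred compounds, and grown at 37 °C for at least 48 hr. Viability was read as ATP luminescence.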
On the % scale 0 is the no-effect control and ±100 the full control effect; potency means the concentration at half of the fitted maximal effect.

SMILES | activity change, negative = growth inhibition | Potency
Cc1ccc(C2(C(F)(F)F)N=C3Sc4cc(C)cc(C)c4N3C(=O)N2)cc1 (centres undefined) | -24% | –
NNc1nc2c(Cl)cccc2s1 | -14% | –
Cc1ccc(NS(=O)(=O)c2ccc3c(c2)NC(=O)CO3)cc1 | -25.8% | –
COc1ccc(C(=O)NNC(=S)NC(=O)c2ccccc2[N+](=O)[O-])cc1 | – | 18.4 µM (active)
[2H]C(CCOS(N)(=O)=O)c1ccccc1 (centres undefined) | -11.5% | –
COCc1ccc(C(=O)NC2CC(C)(C)Cc3c2cnn3-c2ccc(C)cc2)o1 (centres undefined) | -24.3% | –
CCOc1ccc(C(CC(=O)O)n2cnnn2)cc1OC (centres undefined) | 1.9% | –
CCOCCCN1C(=O)C2C(C(=O)Nc3ccc(OCC)cc3)C3C=CC2(O3)C1C(=O)NC1CCCCC1 (centres undefined) | 2.43% | –
Cc1csc(NC(=O)NC2(C(F)(F)F)Oc3ccccc3O2)n1 | – | 20.6 µM (active)
O=C(O)c1cc2c(cc1NC(=O)c1c(F)cccc1Cl)OCCCO2 | 5.92% | –
COc1cc(-n2c(C)nc3cc(C(=O)NCc4ccco4)ccc32)cc(OC)c1OC | -3.22% | –
Cc1cc(NC(=O)CSc2nc(=O)cc(N)n2-c2ccc(F)cc2)no1 | 12.2% | –
COc1cc(CNC2CCCC2)c(Br)cc1OCc1ccccc1 | – | 20.6 µM (active)
NC(N)=N/N=C/c1ccc(Cl)c([N+](=O)[O-])c1 | – | 11.6 µM (active)
Cc1nc(C)c(C(=O)N(c2ccc(C)c(C)c2)C(C(=O)NCc2ccco2)c2ccccc2)s1 (centres undefined) | -22.4% | –
Cc1ccc(CSc2ccc(S(=O)(=O)N3CCCCC3)cn2)cc1 | -0.899% | –
O=C(c1c(Cl)cccc1Cl)N1CCN(c2cccc3[nH]ccc23)CC1 | -6.01% | –
O=C(C1CC1)N1CCc2cc(Br)cc(S(=O)(=O)N3CCN(c4ccccc4F)CC3)c21 | -21% | –
COc1ccc(OC)c(Cc2nnc(CCC(=O)NC3CCCC3)o2)c1 | 24.7% | –
CCOc1cc(/C=C(/C#N)c2ccc(Cl)cc2)cc(Cl)c1OCC(=O)O | -4.71% | –
O=C(NCCc1ccc(F)cc1)c1ccc2nccnc2c1 | -16.7% | –
O=C(NC(c1ccccc1)c1ccccc1)N1CCN(CCO)CC1 | 0.157% | –
CC(C)CC(=O)NCC(c1ccc2c(c1)OCO2)N1CCN(c2ccc(F)cc2)CC1 (centres undefined) | – | 16.4 µM (active)
COC(=O)c1ccc(Nc2ncnc3sccc23)cc1 | -7.33% | –
CN(C)CCCN(C(=O)COc1ccccc1)c1nc2c(Cl)cccc2s1 | -17.7% | –
CC1CC(NC(=O)/C(C#N)=C/c2ccc[nH]2)CC(C)(C)C1 (centres undefined) | – | 0.0184 µM (active)
c1ccc(-c2cn3c(n2)CCc2ccc4cccnc4c2-3)cc1 | – | 13 µM (active)
CCOC(=O)c1c(N)n(-c2cccc(C)c2C)c2nc3ccccc3nc12 | – | inactive
CS(=O)(=O)Nc1ccccc1C(=O)OCC(=O)NC1CC1 | -21.4% | –
